Shown are actives, neighbours in structure and some others; about 3% of the full set was active somewhere.
JMJD2E inh: JMJD2E (human) inhibition. B2RXH2. JMJD2E catalytic domain, FDH-coupled NADH fluorescence (FDH is formaldehyde dehydrogenase). Potency, µM (series often up to 57.1 µM), usual class: inhibitors. 230,000 compounds, 1.6% hits. AID 2147; active means well fitted inhibition curve with a large enough effect, not every such curve was filed as active; inconclusive means small, poorly fitted or top-dose-only effect, or another doubt; inactive means no such curve, though single readings can be large or run the other way; further: nearly all actives have a fitted effect of over 50% in size
FBPA coupling cs: inhibits coupling enzyme system, counter-screen for aldolase hits; activity change, negative = inhibition, % at 58.2 µM, hits read low; coupling enzyme system counterscreen, AmpLite Red fluorescence; 290,000 compounds, 0.67% hits; in the data active means activity change below about -30%
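Counterscreen lacking aldolase: glyceraldehyde-3-phosphate coupling-enzyme reagent preincubated 10 min at RT with compound (at 57.5 uM final), then substrate/coupling system with AmpLite Red added; fluorescence read at 525/598 nm after 20 min RT.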
Tau fibril ThT: blocks human tau fibril formation measured by thioflavin T | P10636 | recombinant tau K18 P301L, heparin-induced fibrillization, ThT fluorescence | Potency, µM (series often up to 57.4 µM), actives largely listed as inhibitors | 270,000 compounds, 2.1% hits; active means well fitted curve in the direction sought with a large enough effect; inconclusive means small, poorly fitted or top-dose-only effect, or another doubt; inactive means no such curve, though single readings can be large; an effect the other way counts as inactive or inconclusive; further: nearly all actives have a fitted effect of over 55% in size
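Using a mix of unlabeled (15 uM) and Alexa 594-labeled (0.24 uM) tau K18 P301L, heparin-triggered fibrillization over 6 hr at 37 C was scored by ThT fluorescence.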
Tau fluor counter: counter-screen for tau fibril formation inhibitors. tau K18 P301L (four-repeat tau fragment) Alexa594 fluorescence, heparin fibrillization. Potency, µM (titrated, usually from 57.7 µM). 280,000 compounds, 0.93% hits; active means well fitted curve in the direction sought with a large enough effect; inconclusive means small, poorly fitted or top-dose-only effect, or another doubt; inactive means no such curve, though single readings can be large; an effect the other way counts as inactive or inconclusive; further: nearly all actives have a fitted effect of over 55% in size
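Human K18 P301L tau (15 uM unlabeled plus 0.24 uM Alexa 594-labeled, final) in 100 mM sodium acetate pH 7 was mixed with compound and 20 uM heparin and incubated 6 hr at 37 C.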
Tau fibril FP: blocks human tau fibril formation measured by polarization. P10636. K18 P301L tau heparin fibrillization, Alexa594 FP, 6 h. Potency, µM (doses to about 57.7 µM), hits mostly inhibitors. 280,000 compounds, 0.39% hits; active means well fitted curve in the direction sought with a large enough effect; inconclusive means small, poorly fitted or top-dose-only effect, or another doubt; inactive means no such curve, though single readings can be large; an effect the other way counts as inactive or inconclusive; further: nearly all actives have a fitted effect of over 55% in size
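Read-out: fluorescence polarization of Alexa 594-labeled tau (0.24 uM), 555 nm excitation, 632 nm emission. Mixtures held 15 uM unlabeled K18 P301L, compound and 20 uM heparin, pH 7 acetate buffer, incubated 6 hr at 37 C.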
CASP1 redox cat: inhibits human caspase-1 in catalase buffer, redox counter-screen; caspase-1 Ac-WEHD-AFC fluorescence rate, catalase buffer; Potency, µM (doses to about 57.5 µM), most hits filed as inhibitors; shares compounds with FBPA coupling cs; 30 tested, under 10 active
Casp1 confirm: blocks human caspase-1 activity in concentration-response; shares compounds with FBPA coupling cs; purified caspase-1, fluorogenic substrate cleavage; Potency, µM (titrated, usually from 57.5 µM), most hits filed as inhibitors; 60 compounds, 20% hits; AID 896
Casp7 confirm: blocks human caspase-7 activity in concentration-response | recombinant caspase-7, fluorogenic substrate cleavage | 60 tested, under 10 active | AID 897 | shares compounds with FBPA coupling cs | Potency, µM (highest dose often 57.5 µM), hits mostly inhibitors; active means well fitted inhibition curve with a large enough effect in the main read-out, with a control signal flat, not every such curve was filed as active; inconclusive means small, poorly fitted or top-dose-only effect, or a change in a side signal; inactive means no such curve, though single readings can be large or run the other way
CASP7 redox cys: caspase-7 inhibition with cysteine present. 60 tested, under 10 active. caspase-7 enzyme with cysteine, fluorogenic substrate, redox counterscreen. shares compounds with FBPA coupling cs. Potency, µM (series often up to 57.5 µM), hits mostly inhibitors
CASP7 redox cat: counter-screen for redox active caspase-7 inhibitors: catalase buffer. shares compounds with FBPA coupling cs. Potency, µM (highest dose often 57.5 µM), most hits filed as inhibitors. 30 tested, under 10 active. Caspase-7 Ac-DEVD-AFC fluorescence rate, catalase buffer. AID 909
CASP1 redox cys: inhibits caspase-1 in cysteine buffer, redox counter-screen | shares compounds with FBPA coupling cs | recombinant caspase-1, fluorogenic substrate, cysteine buffer | Potency, µM (series often up to 57.5 µM), hits mostly inhibitors | 60 tested, under 10 active | AID 929
Hits are given with their value; . = inactive; ? = inconclusive; / = not tested or not shown. Unless noted, the call rests on the fitted dose curve; in most records, active means well fitted inhibition curve with a large enough effect in the main read-out, with a control signal flat; inconclusive means small, poorly fitted or top-dose-only effect, or a change in a side signal; inactive means no such curve, though single readings can be large or run the other way.

SMILES | JMJD2E inh | FBPA coupling cs | Tau fibril ThT | Tau fluor counter | Tau fibril FP | CASP1 redox cat | Casp1 confirm | Casp7 confirm | CASP7 redox cys | CASP7 redox cat | CASP1 redox cys
COc1cc2c(Cc3c4c5c(cc(OC)c(OC)c5c5c(OC)c(OC)ccc35)CCN4C)c3c4c(cc(OC)c(OC)c4c2cc1OC)CCN3C | ? | -33 | ? | ? | . | / | ? | . | . | / | ?
O=S(=O)(c1ccc(-c2csc(=Nc3ccc(OC(F)(F)Cl)cc3)n2CCCO)cc1)N1CCCC1 | / | / | ? | . | ? | / | / | / | / | / | /
Cc1cc(O)c(-c2n[nH]c3c2C(c2cccc(O)c2)N(Cc2cccnc2)C3=O)cc1Cl (stereo unspecified) | . | . | . | . | . | / | . | . | . | / | .
COc1ccc2c(c1)Cc1sc(NC(=O)c3cccs3)nc1-2 | 11µM | -35 | 13µM | ? | ? | ? | . | . | . | . | .
O=C(COC(=O)c1cc(-c2ccco2)nc2ccccc12)NCc1ccc2c(c1)OCO2 | ? | . | . | . | ? | ? | ? | ? | . | . | ?
O=C(O)c1ccc(NS(=O)(=O)c2ccc3c(c2)C(=O)c2ccccc2C3=O)cc1 | . | . | ? | . | . | / | / | / | / | / | /
O=S(=O)(c1ccccc1)N1CCN=C1SCc1ccc(Cl)cc1 | ? | . | ? | ? | . | / | / | / | / | / | /
COc1ccc(NC(=O)Cn2c(=O)n(-c3ccc(Cl)cc3)c(=O)c3c(C)c(C(=O)N(C)C)sc32)cc1Cl | / | / | ? | . | . | / | / | / | / | / | /
